Bioassay records (PubChem BioAssay)
The entries come from a sample that favours hits as a whole.
CD40 NFkB inh = CD40 pathway inhibition in BL2 cells; BL2 NF-kB luciferase reporter, CD40L-induced, 4 h; inhibition, % at 10 µM; hit rate 0.94% among 83,000;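 active = mean inhibition of at least 50% with a set share of replicates also reaching that level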;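 also: 0% = neutral control wells and 100% = IKK inhibitor VII at 50 µM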
* = called active by the depositor; [ ] = remark or other dose.

SMILES	CD40 NFkB inh
CO[C@@H](CN(C)Cc1ccc(-c2ccccn2)cc1)[C@H](C)CN(C(=O)Nc1ccc(F)cc1)[C@H](C)CO	-26[25 µM]
N#C[C@H]1[C@H](c2ccc(C#Cc3ccccc3F)cc2)[C@@H](CO)N1C(=O)C1CCCCC1	62*
CC1=C(SCCO)C(=O)c2ccccc2C1=O	91*[25 µM]
O=C(Nc1ccccc1C(=O)O)c1ccc2ccccc2n1	-53
O=C(/C=C/c1cccs1)c1cc(Cl)ccc1O	-12
O=[N+]([O-])c1ccccc1OCCCOc1cccc2cccnc12	-82
COc1ccc(NC(=O)c2ccccc2)cc1NS(=O)(=O)c1ccc(F)cc1	-3
COc1ccccc1C(=O)COC(=O)c1cccc(-n2cnnn2)c1	-24
O=C1OCC(CC2=C(O)C(=O)OC2)=C1O	0
CCCCCCCCNc1ncnc2ccccc12	10
CC1=CC(C)(C)N=C(Nc2nc(C)c3cc(C)cc(C)c3n2)N1	48*
C[C@@H]1CN(C)C(=O)c2ccccc2O[C@@H]1CN(C)S(C)(=O)=O	-1
Cc1ccnc(Nc2nc3ccccc3o2)n1	68*
COc1ccccc1-c1cnn2c(NCCc3ccccc3)cc(C)nc12	-53
O=C(NC1CC1)c1cc2ccccc2o1	-4
CCOc1ccccc1CN1CCNC(=O)C1CC(=O)NCCC1=CCCCC1 (centres undefined)	0
C[C@@H]1CN([C@H](C)CO)C(=O)c2cc(N(C)C)ccc2O[C@H]1CN(C)C(=O)Nc1cccc2ccccc12	-12[25 µM]
COc1ccc(C#Cc2ccc([C@@H]3[C@H](CO)N4CCCCN(C(=O)c5ccncc5)C[C@@H]34)cc2)cc1	-19[25 µM]
CO[C@@H]1CN(C)C(=O)c2cc(NC(=O)NC(C)C)ccc2OC[C@H](C)N(Cc2ccccc2)C[C@@H]1C	-1[25 µM]
COc1ccc(NC(=O)CCc2c(C)nc3nc(C)nn3c2C)cc1	2
c1coc(-c2nnc(-c3ccc4c(c3)OCO4)o2)c1	-46
N#C[C@@H]1[C@H](c2ccc(C#Cc3ccc(F)cc3)cc2)[C@@H](CO)N1C(=O)C1CCC1	90*[25 µM]
COc1cc(-n2c(=O)c3ccccc3n(Cc3cccnc3)c2=O)cc(OC)c1OC	9
O=C([C@@H]1[C@@H](CO)[C@@H]2Cn3c(cccc3=O)[C@@H]2N1Cc1cocn1)N1CCC(Cc2ccccc2)CC1	2[25 µM]
O=C(/C=C/c1ccc2c(c1)OCO2)c1ccccn1	-87
SMILES	CD40 NFkB inh
CO[C@@H]1CN(C)C(=O)c2cc(NC(C)=O)ccc2OC[C@H](C)N(Cc2ccncc2)C[C@H]1C	5[25 µM]
Cc1cc(OCC(F)(F)C(F)(F)C(F)(F)C(F)F)nc(N)n1	-51
O=C(C[C@H]1C[C@@H]2c3cc(NC(=O)C4CCC4)ccc3O[C@@H]2[C@H](CO)O1)NCc1ccc(Cl)cc1	6[25 µM]
C[C@H](CO)N1C[C@H](C)[C@H](CN(C)Cc2ccc(C(F)(F)F)cc2)OCc2ccccc2-c2ccccc2C1=O	15
CC1(C)Cc2c(sc(/N=C/N3CCCCC3)c2C#N)C(C)(C)N1	-18
O=C(COc1ccc2ccccc2c1)N1CCCC1	-48
COc1ccc(OCc2cccc(C(=O)NN)c2)cc1	25*
O=C(COC(=O)c1cccs1)c1ccc2c(c1)OCCO2	113*
CCn1c(-c2ccccc2)c(C(=O)CCl)c2ccccc21	22
COC(=O)c1ccc(CSc2nnc(-c3ccccc3)n2C)o1	10
O=C(C1CCCCC1)N1CCc2[nH]c3ccc(F)cc3c2C1	-3
O=c1cc(-c2ccccc2)oc2cc(OCc3ccccc3)cc(O)c12	12
Cc1noc(C)c1S(=O)(=O)N(C)C[C@H]1OCc2ccccc2-c2c(n(C)c3ccccc23)C(=O)N([C@@H](C)CO)C[C@@H]1C	32[25 µM]
CCC(=O)N[C@@H]1CC[C@@H](CC(=O)NCc2ccccc2F)O[C@H]1CO	-10[25 µM]
Cc1ccc(CSCC(=O)NCCCN2CCOCC2)cc1	3
C#C[C@]1(O)CC[C@H]2[C@@H]3CCc4cc(OC)ccc4[C@H]3CC[C@@]21C	10
C[C@H](CO)N1C[C@H](C)[C@@H](CN(C)Cc2cccc(C(F)(F)F)c2)OCc2ccccc2-c2c(n(C)c3ccccc23)C1=O	73*[25 µM]
CC(=O)N1[C@@H]2CN(S(C)(=O)=O)C[C@H]1C2c1ccc(Br)cc1 (some centres undefined)	3
O=C1C(F)=CC(COC(c2ccccc2)(c2ccccc2)c2ccccc2)OC1n1cc(F)c(=O)[nH]c1=O (centres undefined)	101*
Cc1noc(C)c1CSc1nc2ccccc2[nH]1	8
O=C(Nc1nnc(S(=O)(=O)N2CCOCC2)s1)c1ccccc1	-27
COc1ccc(NC(=O)CN(C)C(=O)CSc2ccc(Br)cc2)cc1	-1
COc1ccc2c3c(n(C)c2c1)[C@H](CO)N(C(=O)Nc1ccc(F)cc1)CC31CCN(C(=O)c2ccc3c(c2)OCO3)CC1	65*[25 µM]
CCOc1ccc(OCCC(=O)OCC(=O)Nc2cc(C)nn2-c2ccccc2)cc1	11
O=C(O)c1cccc2c1C(=O)N(Cc1ccncc1)C2	3
